Measured values from the supplement of paper PMC11732987, “Enantioselective OTUD7B fragment discovery through chemoproteomics screening and high-throughput optimisation” (Communications Chemistry, 2025).

Columns and labels:
Assay in all cases: log2 ratio of Biotin-Ahx-Ub-VS probe labelling (fragment/DMSO); higher = less target engagement (more negative = stronger competition), active = hit call of the paper (q ≤ 0.05, log2 ratio ≤ -1)
Settings in all cases: compound concentration: 200 uM; treatment time: 3 h
ALG13 = target: T1, ALG13 (UniProt Q9NP73)
T1 sequence (whole entry): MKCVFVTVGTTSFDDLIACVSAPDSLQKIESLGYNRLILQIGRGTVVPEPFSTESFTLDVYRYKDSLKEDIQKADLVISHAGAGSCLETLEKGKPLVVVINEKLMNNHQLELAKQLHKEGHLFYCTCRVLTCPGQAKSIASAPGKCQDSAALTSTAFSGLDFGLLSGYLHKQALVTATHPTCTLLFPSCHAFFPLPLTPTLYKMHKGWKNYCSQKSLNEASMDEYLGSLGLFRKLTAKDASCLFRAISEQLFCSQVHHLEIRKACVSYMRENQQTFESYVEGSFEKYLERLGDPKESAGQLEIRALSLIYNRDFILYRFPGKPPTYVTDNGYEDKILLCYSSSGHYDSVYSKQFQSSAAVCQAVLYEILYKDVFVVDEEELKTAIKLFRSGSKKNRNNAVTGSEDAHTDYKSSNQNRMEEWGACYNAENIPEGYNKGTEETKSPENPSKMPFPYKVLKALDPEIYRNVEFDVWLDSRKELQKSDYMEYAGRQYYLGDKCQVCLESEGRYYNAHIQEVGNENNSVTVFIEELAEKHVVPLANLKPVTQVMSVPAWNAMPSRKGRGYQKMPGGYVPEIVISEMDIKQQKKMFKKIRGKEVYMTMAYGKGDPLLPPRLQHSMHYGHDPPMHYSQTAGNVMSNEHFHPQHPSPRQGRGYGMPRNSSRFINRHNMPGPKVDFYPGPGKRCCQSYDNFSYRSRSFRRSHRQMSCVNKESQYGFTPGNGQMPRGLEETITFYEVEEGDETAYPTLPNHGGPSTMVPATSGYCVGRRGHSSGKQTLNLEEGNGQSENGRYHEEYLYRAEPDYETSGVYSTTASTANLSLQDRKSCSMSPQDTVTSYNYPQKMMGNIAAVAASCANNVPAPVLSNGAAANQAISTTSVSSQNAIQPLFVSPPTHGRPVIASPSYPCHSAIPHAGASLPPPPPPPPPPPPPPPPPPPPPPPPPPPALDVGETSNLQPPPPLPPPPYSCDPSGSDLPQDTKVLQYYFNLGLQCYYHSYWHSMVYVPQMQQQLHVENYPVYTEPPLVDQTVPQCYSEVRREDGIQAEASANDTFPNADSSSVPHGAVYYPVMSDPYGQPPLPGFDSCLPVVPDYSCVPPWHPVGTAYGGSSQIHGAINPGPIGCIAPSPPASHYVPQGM
In short: (§1)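 Using Biotin-Ahx-Ub-VS at 0.5 µM final for 1 h, DUBs were labelled in HEK293T lysate (495 µg per sample) that had first been treated in triplicate with fragment at 200 µM or vehicle for 3 h. NeutrAvidin enrichment, LysC and trypsin digestion and diaPASEF LC-MS/MS followed. Spectronaut label-free quantities were global-median-normalised. Values are average log2 fragment/vehicle ratios by unpaired t-test, using proteins with ≥2 unique peptides.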

ATXN3 = ATXN3 (UniProt P54252)
ATXN3, sequence (P54252 whole entry): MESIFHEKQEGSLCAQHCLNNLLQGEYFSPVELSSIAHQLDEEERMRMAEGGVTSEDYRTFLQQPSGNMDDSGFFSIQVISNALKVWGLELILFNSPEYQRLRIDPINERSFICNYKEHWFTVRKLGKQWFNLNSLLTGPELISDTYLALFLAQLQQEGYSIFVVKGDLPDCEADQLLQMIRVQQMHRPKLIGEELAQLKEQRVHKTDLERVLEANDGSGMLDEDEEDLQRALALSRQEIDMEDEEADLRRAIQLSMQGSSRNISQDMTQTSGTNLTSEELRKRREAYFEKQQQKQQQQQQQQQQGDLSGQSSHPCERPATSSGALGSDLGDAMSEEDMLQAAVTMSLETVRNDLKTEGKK
In short: as §1

BAP1 = target: T2, BAP1 (UniProt Q92560)
T2 sequence (whole entry): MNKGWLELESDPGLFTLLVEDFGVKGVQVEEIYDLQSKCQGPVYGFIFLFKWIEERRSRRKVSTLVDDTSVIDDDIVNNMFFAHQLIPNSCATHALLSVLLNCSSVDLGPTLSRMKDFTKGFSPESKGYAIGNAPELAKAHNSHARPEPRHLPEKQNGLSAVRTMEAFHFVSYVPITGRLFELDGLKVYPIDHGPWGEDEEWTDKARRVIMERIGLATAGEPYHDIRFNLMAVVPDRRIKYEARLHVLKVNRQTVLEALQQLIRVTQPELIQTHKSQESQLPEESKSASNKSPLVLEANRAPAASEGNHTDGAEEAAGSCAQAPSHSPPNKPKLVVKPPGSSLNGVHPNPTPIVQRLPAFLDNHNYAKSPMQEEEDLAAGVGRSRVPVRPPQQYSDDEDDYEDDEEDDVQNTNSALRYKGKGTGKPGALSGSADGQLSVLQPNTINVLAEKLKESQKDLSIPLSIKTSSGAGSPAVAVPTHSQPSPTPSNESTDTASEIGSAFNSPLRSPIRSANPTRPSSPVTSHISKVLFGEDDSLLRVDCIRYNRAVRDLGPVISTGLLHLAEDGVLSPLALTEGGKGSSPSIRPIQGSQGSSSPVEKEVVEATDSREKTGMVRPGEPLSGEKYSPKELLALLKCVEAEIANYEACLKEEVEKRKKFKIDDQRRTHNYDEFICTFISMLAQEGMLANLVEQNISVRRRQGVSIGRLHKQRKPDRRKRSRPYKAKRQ
In short: as §1

EIF3F = EIF3F (UniProt O00303)
EIF3F, sequence (O00303 whole entry): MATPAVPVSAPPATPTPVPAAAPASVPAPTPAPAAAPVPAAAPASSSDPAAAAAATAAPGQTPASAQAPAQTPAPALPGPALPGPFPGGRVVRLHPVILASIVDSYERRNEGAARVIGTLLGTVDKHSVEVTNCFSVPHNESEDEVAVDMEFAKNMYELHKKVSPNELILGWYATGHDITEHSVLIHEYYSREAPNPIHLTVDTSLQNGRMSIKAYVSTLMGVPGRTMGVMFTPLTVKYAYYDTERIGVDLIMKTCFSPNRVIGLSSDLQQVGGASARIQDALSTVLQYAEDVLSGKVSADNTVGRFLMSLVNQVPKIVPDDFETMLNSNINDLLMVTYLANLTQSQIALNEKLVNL
In short: as §1

EIF3H = EIF3H (UniProt O15372)
EIF3H, sequence (O15372 whole entry): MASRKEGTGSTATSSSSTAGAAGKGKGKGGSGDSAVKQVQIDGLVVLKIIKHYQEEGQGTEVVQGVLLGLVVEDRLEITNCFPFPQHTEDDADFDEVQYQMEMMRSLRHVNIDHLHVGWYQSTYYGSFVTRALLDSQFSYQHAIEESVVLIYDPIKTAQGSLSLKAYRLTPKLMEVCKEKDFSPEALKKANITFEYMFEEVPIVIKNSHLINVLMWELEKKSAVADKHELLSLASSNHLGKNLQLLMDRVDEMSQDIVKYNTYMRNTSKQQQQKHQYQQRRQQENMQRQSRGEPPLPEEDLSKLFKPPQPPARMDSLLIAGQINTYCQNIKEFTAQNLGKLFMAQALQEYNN
In short: as §1

FAM105A = target: T3, FAM105A (UniProt Q9NUU6)
T3 sequence (whole entry): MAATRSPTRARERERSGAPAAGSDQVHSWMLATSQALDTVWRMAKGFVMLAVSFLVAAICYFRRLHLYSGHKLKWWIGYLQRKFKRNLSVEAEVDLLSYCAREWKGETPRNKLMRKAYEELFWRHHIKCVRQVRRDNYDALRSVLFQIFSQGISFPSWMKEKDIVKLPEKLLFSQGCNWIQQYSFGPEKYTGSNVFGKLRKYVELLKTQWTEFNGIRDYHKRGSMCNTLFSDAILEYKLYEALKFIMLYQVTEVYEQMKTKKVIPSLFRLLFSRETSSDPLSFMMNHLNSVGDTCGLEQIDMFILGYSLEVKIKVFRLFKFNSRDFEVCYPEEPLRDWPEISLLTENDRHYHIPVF
In short: as §1

OTUB1 = OTUB1 (UniProt Q96FW1)
OTUB1, sequence (Q96FW1 whole entry): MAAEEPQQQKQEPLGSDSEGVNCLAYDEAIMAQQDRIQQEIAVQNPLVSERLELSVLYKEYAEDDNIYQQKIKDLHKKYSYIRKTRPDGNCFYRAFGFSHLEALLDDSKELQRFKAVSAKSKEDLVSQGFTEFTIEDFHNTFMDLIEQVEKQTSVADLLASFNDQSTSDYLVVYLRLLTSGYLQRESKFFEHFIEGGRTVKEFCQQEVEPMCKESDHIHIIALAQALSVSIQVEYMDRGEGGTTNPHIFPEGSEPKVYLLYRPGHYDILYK
In short: as §1

OTUD4 = target: T4, OTUD4 (UniProt Q01804)
T4 sequence (whole entry): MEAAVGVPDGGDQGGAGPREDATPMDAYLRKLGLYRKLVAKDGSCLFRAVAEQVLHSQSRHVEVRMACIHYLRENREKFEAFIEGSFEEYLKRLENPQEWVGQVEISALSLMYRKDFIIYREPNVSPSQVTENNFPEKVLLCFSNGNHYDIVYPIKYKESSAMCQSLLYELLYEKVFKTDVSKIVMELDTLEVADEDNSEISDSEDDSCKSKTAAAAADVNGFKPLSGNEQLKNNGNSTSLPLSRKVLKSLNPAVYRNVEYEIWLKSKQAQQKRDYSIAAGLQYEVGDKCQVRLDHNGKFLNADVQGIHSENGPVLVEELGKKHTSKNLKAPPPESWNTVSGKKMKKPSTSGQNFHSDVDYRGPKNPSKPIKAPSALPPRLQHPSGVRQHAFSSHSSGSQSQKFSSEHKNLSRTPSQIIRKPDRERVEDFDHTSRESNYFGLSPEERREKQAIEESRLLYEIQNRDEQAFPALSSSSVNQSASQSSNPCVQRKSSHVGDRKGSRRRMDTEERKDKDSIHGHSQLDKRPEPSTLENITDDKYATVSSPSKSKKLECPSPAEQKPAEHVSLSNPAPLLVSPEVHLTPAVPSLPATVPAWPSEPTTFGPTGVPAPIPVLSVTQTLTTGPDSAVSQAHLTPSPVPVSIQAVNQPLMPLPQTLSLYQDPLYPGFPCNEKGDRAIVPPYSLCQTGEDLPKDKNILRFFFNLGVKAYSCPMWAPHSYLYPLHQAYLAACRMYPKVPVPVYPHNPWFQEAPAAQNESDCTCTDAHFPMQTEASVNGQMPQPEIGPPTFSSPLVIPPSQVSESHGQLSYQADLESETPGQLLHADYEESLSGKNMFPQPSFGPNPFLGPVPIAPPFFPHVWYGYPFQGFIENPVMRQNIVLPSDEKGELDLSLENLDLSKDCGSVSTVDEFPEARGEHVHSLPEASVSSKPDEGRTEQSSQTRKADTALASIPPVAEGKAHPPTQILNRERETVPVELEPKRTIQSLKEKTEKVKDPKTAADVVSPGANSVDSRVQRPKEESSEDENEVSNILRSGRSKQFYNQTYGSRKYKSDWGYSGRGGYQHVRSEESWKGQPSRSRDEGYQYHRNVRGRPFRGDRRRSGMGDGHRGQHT
In short: as §1

OTUD5 = target: T5, OTUD5 (UniProt Q96G74)
T5 sequence (whole entry): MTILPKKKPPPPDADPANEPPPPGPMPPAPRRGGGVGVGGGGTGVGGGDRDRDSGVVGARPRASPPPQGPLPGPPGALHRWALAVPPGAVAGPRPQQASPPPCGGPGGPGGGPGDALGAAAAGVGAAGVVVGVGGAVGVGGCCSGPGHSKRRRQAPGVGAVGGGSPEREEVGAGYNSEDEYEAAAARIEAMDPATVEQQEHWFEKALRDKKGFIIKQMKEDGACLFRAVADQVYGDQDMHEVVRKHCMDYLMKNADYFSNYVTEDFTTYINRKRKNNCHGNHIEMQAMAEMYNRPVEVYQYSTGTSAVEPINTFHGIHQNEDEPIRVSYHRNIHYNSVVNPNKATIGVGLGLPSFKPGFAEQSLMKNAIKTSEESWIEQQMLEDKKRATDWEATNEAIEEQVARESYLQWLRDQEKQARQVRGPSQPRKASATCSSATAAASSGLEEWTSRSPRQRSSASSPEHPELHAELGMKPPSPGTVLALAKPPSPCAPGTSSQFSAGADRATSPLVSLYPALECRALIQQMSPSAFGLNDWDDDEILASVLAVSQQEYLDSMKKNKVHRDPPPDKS
In short: as §1

Measured: log2 ratio of Biotin-Ahx-Ub-VS probe labelling

Cl.O=C(CCl)N1CCC(Cc2nccs2)C1 (centres undefined)
inactive: ALG13 0.0161 | ATXN3 -0.494 | BAP1 -0.428 | EIF3F -0.176 | EIF3H 0.0343 | FAM105A -0.0526 | OTUB1 -0.388 | OTUD4 -0.386 | OTUD5 -0.302
